Compound activity deposited in PubChem BioAssay by National Center for Advancing Translational Sciences (NCATS).
Hits are enriched below; roughly 9.2% of the tested compounds scored in any of these assays.
FLuc counter – inhibits or activates purified firefly luciferase, miR-21 counter-screen | hit rate 6.9% among 360,000 | Potency, µM (titrated, usually from 57.5 µM), for the others: at the highest dose activity change, negative = inhibition, usual class: inhibitors | purified FLuc, Km substrates, luminescence inhibition;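 also: plate controls were vehicle for no effect and reference inhibitor for full effect; nearly all actives have a fitted effect of over 55% in size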
Target sequence (P08659 whole entry, looked up): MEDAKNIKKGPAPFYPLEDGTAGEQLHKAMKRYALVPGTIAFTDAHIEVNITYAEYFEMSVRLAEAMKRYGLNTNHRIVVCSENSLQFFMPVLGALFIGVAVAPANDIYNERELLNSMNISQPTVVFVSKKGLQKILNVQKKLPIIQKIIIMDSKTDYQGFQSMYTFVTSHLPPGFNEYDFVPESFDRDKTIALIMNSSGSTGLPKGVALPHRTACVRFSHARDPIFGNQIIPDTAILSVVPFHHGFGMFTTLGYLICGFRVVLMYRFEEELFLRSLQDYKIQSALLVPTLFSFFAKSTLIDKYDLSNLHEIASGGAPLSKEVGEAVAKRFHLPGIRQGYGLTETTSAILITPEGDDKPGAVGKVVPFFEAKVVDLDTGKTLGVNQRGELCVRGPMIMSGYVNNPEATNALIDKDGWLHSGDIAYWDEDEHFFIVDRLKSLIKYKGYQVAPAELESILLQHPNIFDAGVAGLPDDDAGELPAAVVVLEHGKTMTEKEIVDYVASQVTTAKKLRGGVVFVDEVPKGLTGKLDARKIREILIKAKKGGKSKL
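Purified P. pyralis luciferase, 10 nM final, with Km-level 10 uM D-luciferin and 10 uM ATP in 50 mM Tris acetate pH 7.5, 10 mM Mg acetate, 0.01% Tween-20, 0.05% BSA; 6-point qHTS titration about 60 µM downward; luminescence read.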
ELG1 genotox – induces genotoxicity in HEK293T cells with luciferase-tagged ELG1; Potency, µM (series often up to 46 µM), for inactives: top-dose activity change, positive = activation, actives largely listed as activators; HEK293T ELG1-luciferase reporter, luminescence, 16 h; hit rate 1.3% among 330,000; AID 504466; also: % of control where 0% means no effect; nearly all actives have a fitted effect of over 60% in size
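16 hr compound incubation (37 °C, 5% CO2) of HEK293T cells carrying luciferase-tagged ELG1; luciferase then measured by ONE-Glo luminescence after 30 min at RT.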
Rab9 prom act – Rab9 promoter activation; Huh7 Rab9 promoter-luciferase reporter, luminescence, 24 h; Potency, µM (series often up to 9.22 µM), inactives show at the top dose activation, negative = inhibition, hits mostly activators; hit rate 2.8% among 320,000; also: % of control where 0% means no effect; nearly all actives have a fitted effect of over 60% in size
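Luminescence from Amplite-detected luciferase (10 minutes, ambient) reports Rab9 promoter activation. Before that, stable Rab9-luciferase Huh7 cells (1500/well, reduced-serum OP-MEM I plus 10% FBS) were exposed to compound for 24 hours at 37C.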
NPC1 promoter act – activators of NPC1 promoter; Huh7 NPC1 promoter luciferase reporter, 24 h; Potency, µM (top dose mostly 9.22 µM), for inactives: at the top dose activation, hits mostly activators; hit rate 2.4% among 320,000; AID 485313; also: % of control where 0% means no effect; nearly all actives have a fitted effect of over 60% in size
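Readout is luciferase luminescence, reflecting NPC1 promoter activation in stably transfected Huh7 cells after 24 h compound exposure at 37 °C in reduced-serum medium with 10% FBS.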
ELG1 repair inh – inhibitors of ELG1-dependent DNA repair in HEK293T cells | hit rate 2.3% among 330,000 | Potency, µM (top dose mostly 46.1 µM), inactives show at the highest dose activity change, negative = inhibition, usual class: inhibitors | HEK293T ELG1-luciferase reporter, luminescence, 16 h; DNA damage induced by 5-fluorouridine; also: % is scaled to controls: 0 for no effect and ±100 for the full control effect; nearly all actives have a fitted effect of over 55% in size
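In this reporter screen, reduction of luminescence relative to DMSO vehicle indicated activity. Compounds and 5-fluorouridine were added together to 2,000 cells per well, incubated for 16 hr at 37 °C, then developed with ONE-Glo.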
SMN2 splice up – SMN2 splice variant enhancement. HEK293 SMN2-luciferase splicing reporter, luminescence, 30-36 h. Potency, µM (titrated, usually from 46.1 µM), for the others: at the highest dose activity change, positive = activation, usual class: activators. hit rate 2.8% among 210,000. AID 1458; also: % of control where 0% means no effect; nearly all actives have a fitted effect of over 55% in size
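HEK293 cells carry an SMN2 […]–luciferase reporter in which exon 7 inclusion puts luciferase in frame. Cells were plated 10-12 h before compound addition, then incubated 30-36 h at 37C. ONE-Glo luminescence was read; sodium butyrate at 4.5 mM final served as control.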
Numbers without * were called inactive. Calls follow the shape of the dose curve; as a rule, active = well fitted curve in the direction sought with a large enough effect; inconclusive = small, poorly fitted or top-dose-only effect, or another doubt; inactive = no such curve, though single readings can be large; an effect the other way counts as inactive or inconclusive. Potency is read from the fitted curve at half-maximal effect.

Results for COc1ccccc1NC(=O)Cn1nc2c3cc(F)ccc3n(Cc3cccc(C)c3)cc-2c1=O ?
FLuc counter: -1%

What do the screens show for `O=C(Nc1ccccn1)c1ccc(C(=O)Nc2ccccn2)cc1`?
FLuc counter: inconclusive; ELG1 genotox: 13%; Rab9 prom act: inconclusive; NPC1 promoter act: inconclusive; ELG1 repair inh: inconclusive

Results for O=c1c2sc(-c3ccccc3)cc2nc2n1CCCCC2 ?
FLuc counter: 2.1µM*; ELG1 genotox: inconclusive; Rab9 prom act: 0.56µM*; NPC1 promoter act: 1.4µM*; ELG1 repair inh: inconclusive

Results for COc1ccc2c(c1)CCc1cc(C(=O)N3CCN(c4ccc(N5CCOCC5)nn4)CC3)sc1-2 ?
FLuc counter: inconclusive; ELG1 genotox: -29%; Rab9 prom act: -4%; NPC1 promoter act: -5%; ELG1 repair inh: 21µM*; SMN2 splice up: -53%

What do the screens show for `CSc1nc2ccc(NC(=O)C3CCCO3)cc2s1` (stereo not drawn)?
FLuc counter: 12µM*; ELG1 genotox: 10µM*; Rab9 prom act: 3.5µM*; NPC1 promoter act: 3.5µM*; ELG1 repair inh: inconclusive; SMN2 splice up: 13µM*

Results for CCCCN(C(=O)CSc1nnnn1C)c1c(N)n(Cc2ccccc2)c(=O)[nH]c1=O ?
FLuc counter: 5%; ELG1 genotox: 0%; Rab9 prom act: -4%; NPC1 promoter act: -3%; ELG1 repair inh: -10%

Results for Cc1ccc(-c2cc(NC(=O)C(C)Oc3ccc(C)c(C)c3)on2)cc1 (stereo not drawn) ?
FLuc counter: 0%; SMN2 splice up: 24%

How did NC(=O)COc1ccc(/C=N\NC(=O)c2ccc(-c3ccccc3)cc2)cc1 do in these assays?
FLuc counter: 2%; ELG1 genotox: 16%; Rab9 prom act: 0%; NPC1 promoter act: -3%; ELG1 repair inh: -1%

What do the screens show for `COc1ccc(OCC(=O)NC2CCCN(Cc3ccc(Cl)cc3)C2)cc1` (stereo not drawn)?
FLuc counter: 1%; ELG1 genotox: -17%; Rab9 prom act: 7%; NPC1 promoter act: 0%; ELG1 repair inh: 8.2µM*

How did Clc1ccc(Cc2nc(-c3cccnc3)no2)cc1 do in these assays?
FLuc counter: -1%; ELG1 genotox: 8%; Rab9 prom act: 5%; NPC1 promoter act: 0%; ELG1 repair inh: 12%; SMN2 splice up: -8%

Results for COc1ccc(/C=C/C(=O)NCCSCc2ccco2)cc1 ?
FLuc counter: 17µM*; ELG1 genotox: 3%; Rab9 prom act: -1%; NPC1 promoter act: -1%; ELG1 repair inh: inconclusive; SMN2 splice up: 7%

How did C=C(C)Cn1c(SCC(=O)c2ccccc2)nc2sc3c(c2c1=O)CCCC3 do in these assays?
FLuc counter: -1%; SMN2 splice up: 5.6µM*

What do the screens show for `FC(F)(F)c1nnc2ccc(Sc3ccccn3)nn12`?
FLuc counter: 0%; ELG1 genotox: -10%; Rab9 prom act: -11%; NPC1 promoter act: -1%; ELG1 repair inh: -18%; SMN2 splice up: 6%

Results for CN(C)/C=N/c1ncc(-c2ncc(C(F)(F)F)cc2Cl)cn1 ?
FLuc counter: -6%; ELG1 genotox: 9%; Rab9 prom act: 20%; NPC1 promoter act: 1%; ELG1 repair inh: inconclusive; SMN2 splice up: 18%

Results for COc1ccc(OCCCC(=O)Nc2ccc3c(c2)OCO3)cc1 ?
FLuc counter: 4%; ELG1 genotox: 3%; Rab9 prom act: 20%; NPC1 promoter act: 7%; ELG1 repair inh: -5%; SMN2 splice up: -4%

How did CCOC(=O)c1ccc(NC(=O)CS(=O)(=O)Cc2nc(-c3ccc(C)cc3)oc2C)cc1 do in these assays?
FLuc counter: -5%; SMN2 splice up: -7%

What do the screens show for `COC(=O)c1ccccc1NC(=O)c1ccc2c(c1)OCCO2`?
FLuc counter: inconclusive; ELG1 genotox: 13%; Rab9 prom act: 18%; NPC1 promoter act: 3%; ELG1 repair inh: 21%; SMN2 splice up: inconclusive

What do the screens show for `O=C(NC1CCCCC1)C(c1ccc(Cl)cc1)N(C(=O)c1ccccn1)c1cccnc1` (stereo not drawn)?
FLuc counter: -2%; ELG1 genotox: 6%; Rab9 prom act: -3%; NPC1 promoter act: 1%; ELG1 repair inh: -15%; SMN2 splice up: 11%

What do the screens show for `O=C(Nc1ccc2[nH]ccc2c1)c1ccccc1`?
FLuc counter: 3.4µM*; ELG1 genotox: inconclusive; Rab9 prom act: 1.4µM*; NPC1 promoter act: 0.56µM*; ELG1 repair inh: inconclusive

How did CC(C)(C)C(=O)Nc1ccc(Cl)c(-c2nc3ccccc3[nH]2)c1 do in these assays?
FLuc counter: -10%

Results for c1ccc(-c2csc(NNC3=NCCCCC3)n2)cc1 ?
FLuc counter: 15µM*; ELG1 genotox: inconclusive; Rab9 prom act: 12%; NPC1 promoter act: 0%; ELG1 repair inh: inconclusive; SMN2 splice up: -1%

Results for O=C(Nc1nc(-c2ccccn2)cs1)c1ccccc1-n1cnnn1 ?
FLuc counter: inconclusive; ELG1 genotox: 10%; Rab9 prom act: -26%; NPC1 promoter act: -11%; ELG1 repair inh: 2.6µM*

What do the screens show for `O=C(Nc1ccc(-c2nc3ccccc3[nH]2)cc1)c1ccc2c(c1)OCO2`?
ELG1 genotox: 11%; Rab9 prom act: inconclusive; NPC1 promoter act: 4%; ELG1 repair inh: inconclusive; SMN2 splice up: 9%

How did O=C(c1cccc(-c2nnc(-c3ccccc3)o2)c1)N1CCCCC1 do in these assays?
FLuc counter: 17µM*; ELG1 genotox: inconclusive; Rab9 prom act: inconclusive; NPC1 promoter act: inconclusive; ELG1 repair inh: inconclusive; SMN2 splice up: 14µM*

Results for Cc1cc(/C=C(\C#N)C(=O)NC2CC2)c(C)[nH]1 ?
FLuc counter: 12µM*; ELG1 genotox: inconclusive; Rab9 prom act: 3.2µM*; NPC1 promoter act: 4µM*; ELG1 repair inh: inconclusive; SMN2 splice up: 11µM*

Results for COc1ccc(-n2nc(C(=O)NCC(=O)N3CCC(C)CC3)c3ccccc3c2=O)cc1 ?
FLuc counter: 2.1µM*; ELG1 genotox: 5%; Rab9 prom act: inconclusive; NPC1 promoter act: inconclusive; ELG1 repair inh: inconclusive

What do the screens show for `O=C(O)CCCC(=O)Nc1ccc(OCc2nc3ccccc3s2)cc1`?
FLuc counter: 17µM*; ELG1 genotox: inconclusive; Rab9 prom act: 18%; NPC1 promoter act: 3%; ELG1 repair inh: inconclusive; SMN2 splice up: -11%

What do the screens show for `O=C(Nc1ccccc1)OCc1cncs1`?
FLuc counter: -11%; ELG1 genotox: 8%; Rab9 prom act: 20%; NPC1 promoter act: 6%; ELG1 repair inh: inconclusive; SMN2 splice up: 9%
